Reference: PubChem BioAssay (NCI)
The panel holds about 83,000 compounds, 20% with a hit somewhere; the sample as a whole holds those more often.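 Step 1: grow cells in 96-well plates. Step 2: add test compound at a single concentration. Step 3: incubate 48 h. Step 4: record percent growth.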 A number with no mark means an inactive call. Calls of active or inactive are those of the source. Rule for the calls: active = growth percent below 10; inactive = the rest.

Assays:
Assay in all cases: NCI-60 one-dose screen, 48 h (100 = growth as untreated, 0 = no growth, -100 = all killed)
Conditions in all cases: 10 µM unless noted
HCT-15 colon = test system: HCT-15 colon
HT29 colon = test system: HT29 colon
SNB-19 CNS = test system: SNB-19 CNS
U251 CNS = test system: U251 CNS
PC-3 prostate = test system: PC-3 prostate
SK-MEL-5 melanoma = test system: SK-MEL-5 melanoma
UACC-62 melanoma = test system: UACC-62 melanoma
LOX IMVI melanoma = test system: LOX IMVI melanoma
SK-MEL-28 melanoma = test system: SK-MEL-28 melanoma
SNB-75 CNS = test system: SNB-75 CNS

Compound | growth (HCT-15 colon) | growth (HT29 colon) | growth (SNB-19 CNS) | growth (U251 CNS) | growth (PC-3 prostate) | growth (SK-MEL-5 melanoma) | growth (UACC-62 melanoma) | growth (LOX IMVI melanoma) | growth (SK-MEL-28 melanoma) | growth (SNB-75 CNS) [%]
C=C1C(=O)O[C@H]2[C@H]1CC/C(COC(=O)Nc1nc3ccccc3[nH]1)=C\CC[C@@]1(C)O[C@@H]21 | 25.3% | 42.2% | 91.1% | 90.2% | 67.5% | 83.7% | 53.9% | 69.6% | 61.4% | 
O=C(/C(=C/c1ccc([N+](=O)[O-])cc1)SCc1ccccc1)c1ccc(Cl)cc1 | 34.3% | 52% | 70.6% | 61.6% | 60.9% | 73% | 9.57% (active) | 32.6% | 94.6% | 
COc1ccc2oc(=O)cc(-c3nc4ccc(N)cc4[nH]3)c2c1 |  | 97.3% | 90.9% | 86.2% | 81.1% | 81.5% | 91.5% | 78.6% | 111% | 53.6
O=C1C(Cl)=C(NCCCN(CCCNC2=C(Cl)C(=O)c3ccccc3C2=O)C2=C(Cl)C(=O)c3ccccc3C2=O)C(=O)c2ccccc21 | 37.1% | 12.4% | 72.9% | 37.4% | 47% | -59.1% (active) | 17.9% | 10.8% | 71.7% | 
O=C(Nc1cc(Br)ccn1)c1cc2cc(Nc3nc(-c4ccccc4)nc4ccccc34)ccc2oc1=O | 107% | 104% | 107% | 107% | 93.6% | 101% | 103% | 83.8% | 114% | 
Cn1cc(-c2ccc3c(c2)ncn3-c2ccc(CC(=O)Nc3cc(C(C)(C)C)on3)cc2)cn1 | 16.1% | 27.1% | 58.5% | 31.3% | 43.5% | 48.2% | 35.4% | 12.6% | 48.5% | 
N#Cc1c(-c2ccc(F)cc2)nc(N/N=C/c2c[nH]c3ccccc23)nc1N1CCOCC1 | 8.42% (active) | 18% | 89.7% | 32.2% | 49.9% | 37.1% | 61.8% | 20.6% | 4.29% (active) | 
CC(C)(C)c1ccc2oc(=O)n(SC(Cl)(Cl)Cl)c2c1 | 99.1% | 90.4% | 112% | 104% | 99.3% | 107% |  | 93.4% | 112% | 
CC(C)(C)CC(C)(C)Cc1ccc(OCCOCC[N+](C)(C)Cc2ccccc2)cc1 | 97% | 9.89% (active) | -7.68% (active) | 2.86% (active) | 10.1% | -98.8% (active) | -36.1% (active) | 10.5% | 20.5% | 
CCCCn1c(=O)c(/C=C/C(=O)/C=C/c2cc3ccccc3n(CCCC)c2=O)cc2ccccc21 | 1.62% (active) | -88.9% (active) | 16.2% | -48.3% (active) | 1.47% (active) | -74.5% (active) | -43.8% (active) | -80.3% (active) | -8.48% (active) | 
COc1cc(C2=N/C(=C\c3cc4ccccc4nc3Oc3ccccc3)C(=O)N2C(=N)N)cc(OC)c1OC | 91.3% | 64.2% | 32.3% | 50.6% | 70.4% | 83.5% | 50% | 66.9% | 78.4% | 
Cc1ccc(C(=O)/C(=C/c2ccc([N+](=O)[O-])cc2)S(=O)Cc2ccccc2)cc1 (configuration not stated) | -8.82% (active) | -21% (active) | 34.8% | 13.4% | -0.822% (active) | 37.8% | -54.9% (active) | -82.1% (active) | 17.1% | 
